Values joined by “and” are separate entries in the source; they are usually repeats but may differ in a detail not shown here. Identical values can stand only once. The panel holds about 83,000 compounds, 20% with a hit somewhere; the sample as a whole holds those more often.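 48-hour exposure, single concentration, 96-well plates; percent growth endpoint where 0 means no net growth. Active: below 10.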 Values without a mark were called inactive. Active and inactive are the calls of the source.
System: MDA-MB-468 breast
Experiment: NCI-60 one-dose screen, 48 h (100 = growth as untreated, 0 = no growth, -100 = all killed)
Details: 10 µM unless noted

With COc1ccc(-c2nc(SCCC(C)C)nc(Nc3ccc(C(=O)O)cc3)c2C#N)cc1 as the molecule, how does the growth read?
The growth was 105%.

How did the growth turn out when CC1=CC(=C(c2ccc(N)cc2)c2ccc(N)cc2)C=CC1=N was run?
The growth was -13.6% (active) and -1.34% (active).

With Fc1ccc(-c2cc3nc(C(Cl)Cl)nc(-c4cccs4)n3n2)cc1 as the molecule, how does the growth read?
Its growth is -46.8% (active).

How did the growth turn out when CCCC/C(=N\N=C(N)N)c1ccc(F)cc1 was run?
The growth was -12.3% (active).

CN(C)c1ccc(C(=O)c2ccc(N(C)C)c(N)c2)cc1N was tested. Which growth did it give?
Its growth is -20.9% (active).

COc1ccc(-c2nc3c(c(-c4ccccc4)nn3-c3ccccc3)c(-c3ccc(N4CCOCC4)cc3)c2C#N)cc1 was tested. Which growth did it give?
The growth was 97.8%.

How did the growth turn out when CCc1n(Cc2ccc3ccccc3c2)cc[n+]1Cc1ccc2ccccc2c1 was run?
Its growth is -22.9% (active).

For CN1CCN(Cc2occc(=O)c2O)CCN(C)CCN(Cc2occc(=O)c2O)CC1, which growth is on record?
The growth was 111% and 87.9%.

C#C[C@]1(O)CC[C@H]2[C@@H]3CC=C4c5sc(Nc6ncccc6C)nc5CC[C@]4(C)[C@H]3CC[C@@]21C was tested. Which growth did it give?
Its growth is -8.36% (active).

C=C[C@@H]1CCC/C=C/[C@@H]2C[C@H](O)C[C@H]2[C@H](O)/C=C/C(=O)O1 was tested. Which growth did it give?
The growth was -46.6% (active).

COc1cc(-c2nn(-c3ccc(NC(=O)Nc4cc(C(F)(F)F)cc(C(F)(F)F)c4)cc3)cc2-c2ccncc2)ccc1Cl was tested. Which growth did it give?
Its growth is -15.2% (active).

For CCCC(C)c1cc(Cc2cc(Cl)cc(Cl)c2O)c(O)c(Cc2cc(Cl)cc(Cl)c2O)c1 (stereo unspecified), which growth is on record?
Its growth is -1.2% (active).

How did the growth turn out when Cc1nc(C)c(-c2nn3c(-c4cccc(F)c4)nnc3s2)s1 was run?
Its growth is 89.5%.

With c1ccc(C2CC(c3cccc(Nc4ccncc4)c3)=NN2c2ccccc2)cc1 (stereo unspecified) as the molecule, how does the growth read?
Its growth is 24.2%.

With COc1ccc(-c2nc3c(c(-c4ccc(Cl)cc4)nn3-c3ccccc3)c(-c3ccccc3)c2C#N)cc1 as the molecule, how does the growth read?
The growth was 108%.

NS(=O)(=O)c1ccc(C(=O)N/N=C(\CS(=O)(=O)c2ccccc2)c2cc3cc(Br)ccc3o2)cc1 was tested. Which growth did it give?
The growth was 78.9%.

How did the growth turn out when O=C(CCCNC(=O)c1nc(-c2ccccc2)n(-c2ccccc2)n1)NO was run?
The growth was 98.8%.

CCc1ccc(C2=NN(c3ccc(S(C)(=O)=O)cc3)C(=O)CC2)cc1 was tested. Which growth did it give?
The growth was 50.7%.

For CSc1nc2sc3c(c2c(=O)n1-c1ccc(C(C)C)cc1)CCC(=O)C3, which growth is on record?
Its growth is -16.5% (active).

For O=C(Nc1ccc2cc3ccc(NC(=O)N4CCCCCC4)cc3nc2c1)N1CCCCCC1, which growth is on record?
Its growth is -48.5% (active).

O=C(Nc1cccc(-c2nc3ccccc3[nH]2)c1)c1cccc(NC(=O)c2ccco2)c1 was tested. Which growth did it give?
Its growth is 70.8%.

N#C/C(C(=O)c1ccccc1)=C1/C(=O)Nc2ccccc21 was tested. Which growth did it give?
Its growth is 121%.

How did the growth turn out when COC1=CC(c2ccc[nH]2)=N/C1=C\c1[nH]c(C)c(CCCn2cc(CCCCCCCCC[C@@H]3Cc4cc(O)ccc4C4CC[C@]5(C)[C@@H](O)CC[C@H]5C43)nn2)c1C (stereo partly specified) was run?
Its growth is 30.1%.

How did the growth turn out when C#Cc1nc2ccccc2c(=O)[nH]1 was run?
Its growth is -46.9% (active).

With O=c1cc(-c2ccccc2)nc2sc(-c3c[nH]c4ccc(Br)cc34)nn12 as the molecule, how does the growth read?
Its growth is 87.2%.

For O=C(CCl)N1c2cccc3cccc(c23)N(C(=O)CCl)C1c1cn(-c2ccccc2)nc1-c1cccc([N+](=O)[O-])c1, which growth is on record?
Its growth is 101%.

How did the growth turn out when CC(=O)Nc1cc2c(cc1Cl)Cc1cc(Cl)ccc1-2 was run?
The growth was -50.2% (active).

COc1cc(NC(C)CCCNC(=O)CCC(=O)NCCCNCCCCCCCCNCCCNC(=O)CCC(=O)NCCCC(C)Nc2cc(OC)cc3cccnc23)c2ncccc2c1 (stereo unspecified) was tested. Which growth did it give?
The growth was 16.8%.

How did the growth turn out when Cc1ccc(-[n+]2c3cc(N)c(C)cc3nc3cc(C)c(Nc4ccccc4)cc32)cc1 was run?
The growth was -86.2% (active).

Cc1nn(-c2ccccc2)c2nc(CCl)[nH]c(=O)c12 was tested. Which growth did it give?
The growth was 26.6%.

With Cc1c([N+](=O)[O-])cc(C(C)(C)C)cc1[N+](=O)[O-] as the molecule, how does the growth read?
Its growth is 90.6%.

With Cc1ccccc1NC(=O)c1sc2nc3c(cc2c1N)C(=O)CCC3 as the molecule, how does the growth read?
The growth was -4.56% (active).

How did the growth turn out when C#CCOC(=O)[C@@H]1CCCN1CC#C was run?
The growth was 75.4%.

With COc1cc(-c2nc3ccc(-c4nnc(SCC(=O)Nc5ccc(C(C)=O)cc5)o4)cc3[nH]2)cc(OC)c1OC as the molecule, how does the growth read?
The growth was 101%.

How did the growth turn out when O=C1C(Cl)=C(NCCCN2CCOCC2)C(=O)c2ccccc21 was run?
Its growth is 64.7%.

C=C(CNCCc1ccc(O)cc1)[C@@H]1CC[C@]2(COC3CCCCO3)CC[C@]3(C)[C@H](CC[C@@H]4[C@@]5(C)CCC(N)C(C)(C)[C@@H]5CC[C@]43C)[C@@H]12 (stereo partly specified) was tested. Which growth did it give?
The growth was -85.6% (active).
